Source: PubChem BioAssay (National Center for Advancing Translational Sciences (NCATS))
An excerpt weighted towards active compounds, which were near 15% of everything screened.
HCV inh: qHTS Assay for Inhibitors of Hepatitis C Virus (HCV); Potency, µM (titrated, usually from 41.8 µM), actives largely listed as inhibitors; 340,000 tested, 3.4% active; Huh7.5.1 HCVcc-Cre infection, luciferase reporter, 44 h; AID 651820, 2012
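A cell-based infection assay in which seeded cells (1,000 per well) receive test compound after 4 h, are inoculated with HCVcc-Cre at approximately 0.5 moi, and are incubated 44 h before luminescence detection.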
Sm TGR inh: qHTS Assay for the Inhibitors of Schistosoma Mansoni Peroxiredoxins; purified TGR, DTNB reduction, TNB absorbance 405 nm; Potency, µM (series often up to 114 µM), hits mostly inhibitors; 360,000 tested, 3% active; Schistosoma mansoni thioredoxin glutathione reductase (TGR), Q962Y6; note: nearly all actives have a fitted effect of over 60% in size
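First, TGR (20 nM dispensed) and NADPH were mixed with compound. Second, a 15 min room-temperature incubation followed. Third, further NADPH and then DTNB were added to start the reaction. Finally, TNB absorbance was monitored kinetically.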
Pf growth 96h: Primary qHTS for delayed death inhibitors of the malarial parasite plastid, 96 hour incubation. P. falciparum luciferase reporter growth, 96 h. 320,000 tested, 6.9% active. Potency, µM (top dose mostly 28.7 µM), hits mostly inhibitors
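Delayed-death screen, second-generation endpoint: infected erythrocytes, 2% hematocrit, 0.05% parasitemia final; 96 hours at 37 C, 5% CO2; luciferase detection reagent; luminescence decrease equals reduced growth.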
HCMV antiviral: qHTS Assay for inhibitors of the human cytomegalovirus (HCMV). HFF cells, HCMV-luciferase reporter, 72 h; active compounds read low. activity change, negative = inhibition, % at 57.5 µM. 410,000 tested, 4.5% active. AID 1259415, 2018; in the data active = activity change below about -60%; inconclusive = no clear call, values can overlap the other calls; inactive = above about -39%
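After 16 h attachment at 37C, HFF cells received test compound and HCMV-luciferase (1 PFU/cell); reporter luminescence read 72 h later, data normalized against buffer-only and known inhibitor Salinomycin.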
Pf growth 48h: Primary qHTS for delayed death inhibitors of the malarial parasite plastid, 48 hour incubation; P. falciparum luciferase growth in erythrocytes, 48 h; Potency, µM (series often up to 28.7 µM), actives largely listed as inhibitors; 310,000 tested, 5.9% active; AID 504832, 2011
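Luciferase-expressing parasites in RBCs, 2% Hct / 0.1% parasitemia final; RPMI 1640 + 0.5% Albumax; 37 C, 5% CO2, one generation; luminescence read-out, lower signal = inhibition.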
SARS PLP yeast: qHTS of Yeast-based Assay for SARS-CoV PLP; S. cerevisiae expressing SARS-CoV PLpro, growth rescue; Potency, µM (highest dose often 32.9 µM), actives largely listed as activators; 330,000 tested, 0.19% active; AID 485353, 2010; calls by dose curve; note: nearly all actives have a fitted effect of over 55% in size
Of the large screens only hits and unclear results are named; the others gave an inactive call; ! = a repeat was not active. Unless noted, calls come from the whole dose curve; as a rule, active = well fitted curve in the direction sought with a large enough effect; inconclusive = small, poorly fitted or top-dose-only effect, or another doubt; inactive = no such curve, though single readings can be large; an effect the other way counts as inactive or inconclusive.

CCOC(=O)c1ccc2ncc(C(=O)OCC)c(Nc3ccc(C)c(Br)c3)c2c1	none (no result: HCV inh, Pf growth 96h, Pf growth 48h, SARS PLP yeast)
CC(Sc1nc(-c2ccccc2)c(-c2ccccc2)[nH]1)C(=O)NCC1CCCO1 (configuration not stated)	none (no result: HCV inh, Sm TGR inh, Pf growth 96h, Pf growth 48h, SARS PLP yeast)
CC1CCC/C(=C\c2ccc(O)cc2)C1=O (configuration not stated)	none (no result: Sm TGR inh, Pf growth 96h, Pf growth 48h, SARS PLP yeast)
COC(=O)c1cc2oc(C)cc2n1CC(=O)Nc1cc(Cl)ccc1OC	none (no result: HCV inh, Pf growth 96h, Pf growth 48h, SARS PLP yeast)
CCCCn1c(N)c(N(CCOC)C(=O)c2cccc(S(=O)(=O)N(C)c3ccc(C)cc3)c2)c(=O)[nH]c1=O	Pf growth 96h 9.28µM, Pf growth 48h 6.57µM (no result: SARS PLP yeast)
CCOC(=O)c1c(C)[nH]c(C(=O)CN2C(=O)NC3(CCCC3)C2=O)c1C	none
CN(C)S(=O)(=O)c1ccc(N2CCCC2)c(C(=O)Nc2ccccc2)c1	HCMV antiviral -67
CC(=O)Nc1ccc(S(=O)(=O)N(C)Cc2cnn(C)c2)cc1	HCMV antiviral inconclusive
COC(=O)c1ccc(C(=O)OC)c(NC(=O)CS(=O)(=O)Cc2ccccc2)c1	Pf growth 96h 5.2µM
COc1cc(C(CCN2CCCC2)c2c(OC)cc(OC)c3ccc(=O)oc23)cc(OC)c1OC (configuration not stated)	HCV inh 2µM, Pf growth 96h 10µM, Pf growth 48h inconclusive
Cc1cc(-c2nc3ncccc3o2)ccc1NC(=O)CC(C)C	Pf growth 96h 4.15µM
COc1ccccc1-c1nnc2sc(-c3ccc(N(C)C)cc3)nn12	HCV inh inconclusive, Pf growth 96h 11.7µM, HCMV antiviral -92.9, Pf growth 48h inconclusive
OCCN(CCO)CC(O)COc1ccc(Br)cc1 (configuration not stated)	none
O=C(CN1CCCCCC1)Nc1ccccc1Cl	Pf growth 96h inconclusive
Cc1cc(C(=O)NNC(=S)NC(=O)/C=C/c2ccccc2Cl)n[nH]1	HCV inh inconclusive, SARS PLP yeast 10µM (no result: Pf growth 48h)
CS(=O)(=O)N1CCC(Oc2ccccc2C(=O)NCCCc2cccnc2)CC1	Pf growth 96h 9.3µM
O=C(/C=C/c1ccc2ccccc2n1)c1cc(Cl)ccc1O	Sm TGR inh 25µM, Pf growth 96h inconclusive, Pf growth 48h 2.3µM
O=C1CS(=O)(=O)C2(C(=O)N(Cc3cccc(F)c3)c3ccccc32)N1c1ccccc1 (configuration not stated)	none (no result: HCV inh, Pf growth 96h, Pf growth 48h, SARS PLP yeast)
Cc1cccc(N(O)C(=O)Nc2cccc(Cl)c2)c1	Pf growth 96h inconclusive, Pf growth 48h inconclusive
O=[N+]([O-])c1ccc(Oc2ccc(OCc3ccccc3)cc2)nc1	none (no result: Pf growth 48h)
Cc1c(C(=O)N/N=C/c2ccccc2)[nH]c2ccc(Cl)cc12	HCV inh inconclusive, Pf growth 96h inconclusive, HCMV antiviral -70
CC(=O)c1sc(NC(=O)COc2ccc([N+](=O)[O-])cc2)nc1C	Pf growth 96h 15µM
CCOC(=O)c1ccccc1NC(=O)c1ccc(N(C)S(C)(=O)=O)cc1	HCV inh 10µM
c1ccc2c(c1)-c1nc3ccccc3cc1C2N1CCCCC1 (configuration not stated)	HCMV antiviral -102 (no result: HCV inh, Sm TGR inh, Pf growth 96h, Pf growth 48h, SARS PLP yeast)
Cn1c(=O)oc2cc(S(=O)(=O)N3CCCC(C(=O)N4CCN(c5ccc(Cl)cc5)CC4)C3)ccc21 (configuration not stated)	none (no result: HCV inh, Pf growth 96h, Pf growth 48h, SARS PLP yeast)
CC(=O)Nc1ccc(NC(=O)C(=O)NCC(c2ccco2)N2CCc3ccccc32)cc1 (configuration not stated)	Pf growth 96h 10.4µM, Pf growth 48h 13.1µM
Cc1ccc(/C=N/NC(=O)c2cccc3ccccc23)o1	none
CN(C)/C=C1/C(=O)NC(=O)N(CCNc2ncc(C(F)(F)F)cc2Cl)C1=O	Sm TGR inh 11µM
Cc1ccc(-c2csc3ncnc(Sc4nnc(CN5CCCCCC5=O)o4)c23)cc1	HCV inh inconclusive, Pf growth 96h 14.7µM, HCMV antiviral -69.9, Pf growth 48h 11.7µM
COc1ccc(CCN(C)CC(O)COC(c2ccc(F)cc2)c2ccc(F)cc2)cc1OC (configuration not stated)	HCV inh inconclusive, Pf growth 96h 10.4µM, Pf growth 48h 13.1µM
Cc1ccc(C[n+]2ccccc2)cc1	HCV inh 4.5µM, Pf growth 96h inconclusive, Pf growth 48h 9.3µM
CCC(C)NC(=O)c1cc2cc(S(=O)(=O)N3CCCCC3)ccc2n1C (configuration not stated)	none (no result: HCV inh, Pf growth 96h, Pf growth 48h, SARS PLP yeast)
COc1ccc(NC(=O)CCNC(=O)c2ccco2)cc1S(=O)(=O)N(C)C	none
CCCCC12CN3CC(C)(CN(C1)C3c1c(C)[nH]c(=O)[nH]c1=O)C2=O (configuration not stated)	none (no result: HCV inh, Pf growth 96h, Pf growth 48h, SARS PLP yeast)
COc1ccc(CC(=O)Nc2ccc3nc(Nc4cccc(Cl)c4)cc(C)c3c2)cc1OC	HCMV antiviral -69 (no result: HCV inh, Pf growth 96h, Pf growth 48h, SARS PLP yeast)
Cc1cc(S(=O)(=O)NCc2ccncc2)c(C)cc1Br	Pf growth 96h inconclusive, HCMV antiviral -87 (no result: HCV inh)
COc1ccc(N2CCN(C(=O)c3cccc(N4C(=O)C5CC=CC(C)C5C4=O)c3)CC2)cc1 (configuration not stated)	none (no result: HCV inh)
Cc1ccccc1NC(=O)N1CCC(C(=O)c2ccc(F)cc2)CC1	Pf growth 96h inconclusive
CN1CCN(c2ccc(/C=C3\C(=O)NC(=S)N(c4cccc(Br)c4)C3=O)o2)CC1	none
COc1ccc2[nH]cc(CCn3ccc(O)c(C/C=C/c4ccccc4)c3=O)c2c1	HCV inh inconclusive, Pf growth 96h inconclusive, Pf growth 48h 9.3µM
Cc1oc(-c2ccccc2F)nc1CSCC(=O)NCc1ccccc1	none (no result: HCV inh, Pf growth 96h, Pf growth 48h, SARS PLP yeast)
O=C(Nc1ccccn1)c1ccco1	none
CSc1nnc2c3c4c(sc3c(=O)n(-c3ccccc3)n12)CC(C)(C)OC4	Pf growth 48h 0.74µM (no result: Pf growth 96h)
COc1ccc(N=Nc2nc(-c3ccccc3)c(-c3ccccc3)[nH]2)cc1	HCV inh inconclusive, Pf growth 96h inconclusive, Pf growth 48h inconclusive
COc1ccc(CNC(=O)CSc2nn3c(=O)c(C(C)(C)C)nnc3s2)cc1OC	HCV inh inconclusive, Pf growth 96h inconclusive, HCMV antiviral inconclusive, Pf growth 48h inconclusive
CCOc1ccc(N2C(=O)CC(Sc3n[nH]c(-c4ccccc4)n3)C2=O)cc1 (configuration not stated)	Sm TGR inh 0.63µM
COc1ccc(C(=O)Nc2ccc(N3CCCC3)cc2)cc1	Sm TGR inh 56.2µM, Pf growth 96h 4.15µM (no result: Pf growth 48h)
CCCCNc1c(-c2ccc(OC)c(SC3CCCCC3)c2)nc2ccc(C)cn12	HCV inh inconclusive, HCMV antiviral -101! (no result: Sm TGR inh, Pf growth 96h, Pf growth 48h)
Oc1ccccc1CNc1cccc2cccnc12	none
